# Measurements from PMC10726135, “HNF4α isoforms regulate the circadian balance between carbohydrate and lipid metabolism in the liver”.
# In all, about 18,000 sequences were measured (“log2 normalized intensity”: median about 0.36, highest 2% from about 7.3 on). For the sample, the highest values were picked, then their nearest neighbours and some sequences at random.
# Biological target: T1, HNF4alpha8 (COS-7 nuclear extract) (Homo sapiens, UniProt P41235-5 1-452)
# T1 sequence: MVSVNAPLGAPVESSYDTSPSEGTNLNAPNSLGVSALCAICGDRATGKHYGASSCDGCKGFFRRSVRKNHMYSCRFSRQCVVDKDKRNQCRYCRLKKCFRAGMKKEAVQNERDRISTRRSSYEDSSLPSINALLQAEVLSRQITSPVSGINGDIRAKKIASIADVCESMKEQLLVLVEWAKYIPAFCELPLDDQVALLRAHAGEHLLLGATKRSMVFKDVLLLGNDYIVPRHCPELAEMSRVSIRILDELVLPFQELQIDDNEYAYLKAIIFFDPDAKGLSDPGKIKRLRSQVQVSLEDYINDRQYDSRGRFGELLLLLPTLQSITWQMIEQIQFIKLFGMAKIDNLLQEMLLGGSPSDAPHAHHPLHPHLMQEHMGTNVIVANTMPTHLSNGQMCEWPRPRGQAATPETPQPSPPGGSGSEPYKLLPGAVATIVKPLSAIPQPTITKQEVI
# Experiment: protein-binding microarray; COS-7 nuclear extract on double-stranded Agilent 4x180k PBM; binding buffer, salt, pH and temperature not given in the material; high values mean tight binding
# Details: chain copies: 2; label: 3' end of strand 1 on the slide; dsDNA, one strand shown
# In short: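 A human HNF4α isoform was expressed in COS-7 cells by transient CaPO4 transfection, and nuclear extracts were prepared. These were applied to a custom Agilent SurePrint G3 4x180k array carrying ~44,000 test sequences in quadruplicate as double-stranded ~60-nt oligonucleotides, and an Agilent G2565CA scanner imaged bound HNF4α at 2-µm resolution. The background-corrected, normalized gProcessedSignal from Agilent software was used as the binding signal.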
row,Sequence,binding signal [log2 normalized intensity]
1,AAGATCTGTGAAAGAAAAGTACTTTAGTGTGCCTAGGGAGATTAGAGTATCGGTCGA,0.992
2,ACAGAAGAAGGAAAAGGCCTGACCTTTGCCGCCTAGGGAGATTAGAGTATCGGTCGA,5.58
3,CTATAGTTATCTCTGCTGATAGCATAAAGCGCCTAGGGAGATTAGAGTATCGGTCGA,0.212
4,CTAGGCAATCCCATGACCTTTGTACTAATGGCCTAGGGAGATTAGAGTATCGGTCGA,8.3
5,GTTATCTAATGGAGAGGATGGGGACAAAGGGCCTAGGGAGATTAGAGTATCGGTCGA,2.55
6,ATTGGCCCTTTGACCTTTAATCAAGGGCTGGCCTAGGGAGATTAGAGTATCGGTCGA,5.91
7,ATCCTGCCTCCATTAATTAACCTTTGAGCTGCCTAGGGAGATTAGAGTATCGGTCGA,6.76
8,CACTCTGGTGCCCTCTGAGTGTTTGACCTTGCCTAGGGAGATTAGAGTATCGGTCGA,5.61
9,TTCCTCCCTTGGAATGTGACCTTAGACCCCGCCTAGGGAGATTAGAGTATCGGTCGA,8.83
10,AGGAATTCTGATCTTTGACCTCTCCAGGGTGCCTAGGGAGATTAGAGTATCGGTCGA,7.01
11,TGCCAGCCCCGAGATAACCCCTCTCCAAGCGCCTAGGGAGATTAGAGTATCGGTCGA,4.43
12,CAAGTTGCAGGGATGGACTTTAATCTCCAAGCCTAGGGAGATTAGAGTATCGGTCGA,5.83
13,TCTCAGGTGAGCAGAGGGAGGACAAAGTTCGCCTAGGGAGATTAGAGTATCGGTCGA,5.01
14,AGTTTGCCACGGTCAGCAATGTGGACTTTGGCCTAGGGAGATTAGAGTATCGGTCGA,6.83
15,ACTTCTGTCTCCAGAAATCAACCTTTGATCGCCTAGGGAGATTAGAGTATCGGTCGA,8.8
16,GGAGACCACTGGTGTAAGCTCTGGAGTCCAGCCTAGGGAGATTAGAGTATCGGTCGA,1.64
17,TTGGACAGGGTGACGTCATTGGAAATCCGAGCCTAGGGAGATTAGAGTATCGGTCGA,0.187
18,TGACCTTTGCTCCAGTTCCCAATAATTTCCGCCTAGGGAGATTAGAGTATCGGTCGA,5.13
19,GGAACCAAGAGCAGATTTGTTTGCTCTTTAGCCTAGGGAGATTAGAGTATCGGTCGA,0.915
20,GTTATCTATGGAACATGGACTTTGAACCTCGCCTAGGGAGATTAGAGTATCGGTCGA,10.9
21,AGACCTTTGACATCACCTAACTTGTGGCTGGCCTAGGGAGATTAGAGTATCGGTCGA,1.49
22,GGGTTAGGCCTTTAGAGGATTTACTTATACGCCTAGGGAGATTAGAGTATCGGTCGA,0.821
23,CTTTGACCTCAGAGAGCCGGAAACTCCACCGCCTAGGGAGATTAGAGTATCGGTCGA,-0.861
24,CCCCACTGTAGTAAGGGAGTGTGGGGTGGTGCCTAGGGAGATTAGAGTATCGGTCGA,-0.92

row,Sequence,binding signal [log2 normalized intensity]
1,AGTGGACTTTGACCTTGTTTTCAATGACTAGCCTAGGGAGATTAGAGTATCGGTCGA,7.8
2,GCCCCAGCTCGCTCAGCTGGTTGCCCCTTTGCCTAGGGAGATTAGAGTATCGGTCGA,4.47
3,TCAAAGTCCAAATAGCGCTAACTCTATATCGCCTAGGGAGATTAGAGTATCGGTCGA,0.779
4,AAGAGCTGAGGAAGTGCTGACCTTTGGTCTGCCTAGGGAGATTAGAGTATCGGTCGA,7.88
5,CGCATCTGAAGATAAGAGAAGTTGCTCTTTGCCTAGGGAGATTAGAGTATCGGTCGA,2.63
6,TGGTGCTATCTTTGCTCACTGTAACCTTTGGCCTAGGGAGATTAGAGTATCGGTCGA,4.34
7,TCCTTCAGCGTGAACTTTGACATGAGAGAAGCCTAGGGAGATTAGAGTATCGGTCGA,4.21
8,ATCTCACACAGTACTTTGTACATGGGAATAGCCTAGGGAGATTAGAGTATCGGTCGA,1.8
9,TTTGCCAAAGCATAGCAAGAGTGACCTTTGGCCTAGGGAGATTAGAGTATCGGTCGA,7.18
10,CTTCCATATAACCCTTGAACCTTCTTCTTGGCCTAGGGAGATTAGAGTATCGGTCGA,4.81
11,ACCAGCAATTTTCAGGGTTAAAAGTTCTGCGCCTAGGGAGATTAGAGTATCGGTCGA,1.05
12,TTTTTTTTTTGAGATGGAATCTTGCCCTGTGCCTAGGGAGATTAGAGTATCGGTCGA,3.54
13,TCTTTGCACTTGATGTTCCCCCTCCCTGGAGCCTAGGGAGATTAGAGTATCGGTCGA,4.84
14,CACAGTGTAGAAGGCAAGGGTCAAGATGTCGCCTAGGGAGATTAGAGTATCGGTCGA,2.31
15,AGAGGACAGAAGAAGGAAAAGGCCTGACCTGCCTAGGGAGATTAGAGTATCGGTCGA,1.07
16,GTGTGTGGCCTGCACAGTTGCACAATGTCAGCCTAGGGAGATTAGAGTATCGGTCGA,0.815
17,TATCAGCTCTCCGTGGACTTTGCCCCCTACGCCTAGGGAGATTAGAGTATCGGTCGA,11.3
18,GATTTTCAGGTTCCCCAGTGAGGATGTGTGGCCTAGGGAGATTAGAGTATCGGTCGA,1.53
19,AAAAACACCTGGTTCCTTGCAAGATAAGGGGCCTAGGGAGATTAGAGTATCGGTCGA,-0.239
20,CCCCCCAAGTTGAAGCCATCCTCCCACCTCGCCTAGGGAGATTAGAGTATCGGTCGA,5.73
21,CTTTGGCCAAGGGCAGTGTTTGCCCAGCTTGCCTAGGGAGATTAGAGTATCGGTCGA,0.731
22,GCCTGCCCCTCTGACCTCTCCTCCTACCTTGCCTAGGGAGATTAGAGTATCGGTCGA,3.39
23,ATCTAAGCTGGACTTTGAACTTCATGTGTGGCCTAGGGAGATTAGAGTATCGGTCGA,8.61
24,TCACAGTGCCTCTGCAAGTTGGCCTTACTAGCCTAGGGAGATTAGAGTATCGGTCGA,-0.0691

row,Sequence,binding signal [log2 normalized intensity]
1,ACTCAGGCATTCTGACCTTTGTCTCCAGGCGCCTAGGGAGATTAGAGTATCGGTCGA,6.52
2,TTACTTTTGCAAGGTTTGTTCTTATCATGCGCCTAGGGAGATTAGAGTATCGGTCGA,0.712
3,CACAGCTGGACTTTGGCTGCAAAATTTGAAGCCTAGGGAGATTAGAGTATCGGTCGA,3.88
4,CTGCTTGATAGCCATCTGGTGGACTTTGCTGCCTAGGGAGATTAGAGTATCGGTCGA,6.09
5,ACAGTAGACTTTTTTTTTCTTAATTGCCCTGCCTAGGGAGATTAGAGTATCGGTCGA,3.18
6,TCCCTGAAGGCCAGGCAGCACAATTTGTGTGCCTAGGGAGATTAGAGTATCGGTCGA,-0.959
7,TGGGCCCACAGATGATCAAAGGTCAGTCTTGCCTAGGGAGATTAGAGTATCGGTCGA,7.25
8,GTCCTTCCCAAGTCCTGCATGTGTTCACACGCCTAGGGAGATTAGAGTATCGGTCGA,1.21
9,CCTAAACCTGCAAACCTTTGACCTTTCCATGCCTAGGGAGATTAGAGTATCGGTCGA,6.22
10,AGGGACTTTGATCTTCTTACCCCTTTGCTGGCCTAGGGAGATTAGAGTATCGGTCGA,3.3
11,CATTGACTTTGCCTTTTGGCTAAAGTCCAAGCCTAGGGAGATTAGAGTATCGGTCGA,4.75
12,GACCAGCGTGTGGCGCCATTTCAGGTCCACGCCTAGGGAGATTAGAGTATCGGTCGA,1.74
13,TCAGGCCATTTCACCTTTGCCCTGTCAGTCGCCTAGGGAGATTAGAGTATCGGTCGA,6.79
14,TGCTCATAGCTACGGGTGACCTTGAGCACTGCCTAGGGAGATTAGAGTATCGGTCGA,3.93
15,CCCGCCTTTGACACAGGCGACCTTCGCTCGGCCTAGGGAGATTAGAGTATCGGTCGA,6.06
16,AAGTTCATGGAAAGTTTCACTTTCTCTTATGCCTAGGGAGATTAGAGTATCGGTCGA,0.0777
17,CTGCCTGCTTGGCCTCTCCACTTGGGTATCGCCTAGGGAGATTAGAGTATCGGTCGA,-0.182
18,CAAACGAGACTTTGGACTTTGGACTTGGGAGCCTAGGGAGATTAGAGTATCGGTCGA,10.9
19,AAAAAATGGGCAAAGGACAATAATGAATAAGCCTAGGGAGATTAGAGTATCGGTCGA,-0.651
20,AACTTTTCCATGTCCAAAGGTCTTCATGAGGCCTAGGGAGATTAGAGTATCGGTCGA,4.33
21,TTCCCCTCCCTTCCACCTTTGCCCTCCAAAGCCTAGGGAGATTAGAGTATCGGTCGA,6.42
22,TGGCTGGGCCCTGACCTCAAGTGACCTTTGGCCTAGGGAGATTAGAGTATCGGTCGA,7.77
23,TGTTTGCCTCTCAGCTCATTCAAAGTCCAAGCCTAGGGAGATTAGAGTATCGGTCGA,4.2
24,CCTTTGGTGCCTCTTTTTTCTTGTTGACTTGCCTAGGGAGATTAGAGTATCGGTCGA,1.91

row,Sequence,binding signal [log2 normalized intensity]
1,GGAGGACTTTGGAATGGCAGTGCTTGTCCAGCCTAGGGAGATTAGAGTATCGGTCGA,2.52
2,ACTTCGCTGGAGGTGTTAAAGTGCCATTGAGCCTAGGGAGATTAGAGTATCGGTCGA,1.75
3,CCATACCTCTTGCGTGTTATCTATGGAACAGCCTAGGGAGATTAGAGTATCGGTCGA,1.67
4,CATGCTCTTGGAATGTTGAACCTTTCTTTGGCCTAGGGAGATTAGAGTATCGGTCGA,3.19
5,CCGGACATGGAGAGGTGAGACACGTGTGCCGCCTAGGGAGATTAGAGTATCGGTCGA,-0.118
6,GAATAATCCCCTCCTGGACTTTGGTCTCATGCCTAGGGAGATTAGAGTATCGGTCGA,8
7,TTATGTACTTAGTGTTTTATGTGTATTTACGCCTAGGGAGATTAGAGTATCGGTCGA,2.09
8,GGCAAGATTTTGTCCTGAGTTATTGGAAGAGCCTAGGGAGATTAGAGTATCGGTCGA,0.282
9,TCAAGCTCAATGCAACCAGTTGGTGGGTCAGCCTAGGGAGATTAGAGTATCGGTCGA,1.44
10,GGAGTGTGGGGTGGTGTCAGGAGTACAGGTGCCTAGGGAGATTAGAGTATCGGTCGA,1.12
11,CTTCACCTCCCCTAGACTTACTATTATGCCGCCTAGGGAGATTAGAGTATCGGTCGA,1.86
12,TGCCCAGCTTGAATCACTCACTGACCTCTTGCCTAGGGAGATTAGAGTATCGGTCGA,4.46
13,AACCTAGCCCCCTTTCCCTTATCTTTGTTAGCCTAGGGAGATTAGAGTATCGGTCGA,2.54
14,GACCTTTGCCCTCTGGCCCTTAAAGGCTTTGCCTAGGGAGATTAGAGTATCGGTCGA,7.8
15,GCAGAGCAGTTTAGAGAAAGGGTCAAAGGTGCCTAGGGAGATTAGAGTATCGGTCGA,6.23
16,GTGGGAGAGCAAGGGTCAAGGGTCATTTGTGCCTAGGGAGATTAGAGTATCGGTCGA,7.65
17,AAATGAAGTGGTATCCTGCAGTCAGTCTGAGCCTAGGGAGATTAGAGTATCGGTCGA,-0.508
18,TTTAAAAACTTATCTTGTGACCTTTGACTCGCCTAGGGAGATTAGAGTATCGGTCGA,8.96
19,CTCAAGTGACCTTTGACCTCTGGCCTTTGCGCCTAGGGAGATTAGAGTATCGGTCGA,10.3
20,GTGCAAAGGCCTTAAAGTGTAAATATTTGAGCCTAGGGAGATTAGAGTATCGGTCGA,0.546
21,GAATCTACAGAATTCTCATGGAGGACTTTGGCCTAGGGAGATTAGAGTATCGGTCGA,3.31
